About 83,000 compounds went through this panel and 20% of them were active in at least one assay; those are over-represented in the sample as a whole.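 The test compound was applied at a single concentration to cells in 96-well plates for 48 hours, and percent growth was recorded.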 Unmarked numbers belong to inactive results. Activity calls are given as the source filed them. Rule for the calls: active = growth percent below 10; inactive = the rest.
Key:
Assay in all cases: NCI-60 one-dose screen, 48 h (100 = growth as untreated, 0 = no growth, -100 = all killed)
Details in all cases: 10 µM unless noted
HT29 colon = system: HT29 colon
SNB-75 CNS = system: SNB-75 CNS
SNB-19 CNS = system: SNB-19 CNS
U251 CNS = system: U251 CNS
PC-3 prostate = system: PC-3 prostate
SK-MEL-5 melanoma = system: SK-MEL-5 melanoma
UACC-62 melanoma = system: UACC-62 melanoma
LOX IMVI melanoma = system: LOX IMVI melanoma
SK-MEL-28 melanoma = system: SK-MEL-28 melanoma
SK-MEL-2 melanoma = system: SK-MEL-2 melanoma
EKVX NSCLC = system: EKVX NSCLC
SN12C renal = system: SN12C renal
UO-31 renal = system: UO-31 renal
TK-10 renal = system: TK-10 renal
ACHN renal = system: ACHN renal
A498 renal = system: A498 renal
CCRF-CEM leukemia = system: CCRF-CEM leukemia
MOLT-4 leukemia = system: MOLT-4 leukemia
CAKI-1 renal = system: CAKI-1 renal

SMILES | growth (HT29 colon) | growth (SNB-75 CNS) | growth (SNB-19 CNS) | growth (U251 CNS) | growth (PC-3 prostate) | growth (SK-MEL-5 melanoma) | growth (UACC-62 melanoma) | growth (LOX IMVI melanoma) | growth (SK-MEL-28 melanoma) | growth (SK-MEL-2 melanoma) | growth (EKVX NSCLC) | growth (SN12C renal) | growth (UO-31 renal) | growth (TK-10 renal) | growth (ACHN renal) | growth (A498 renal) | growth (CCRF-CEM leukemia) | growth (MOLT-4 leukemia) | growth (CAKI-1 renal)
O=C(N/N=C/c1ccc(B(O)O)s1)c1[nH]c2ccc(Br)cc2c1-c1ccccc1 | -63.3% (active) | -72.7% (active) | -97.3% (active) | -79.8% (active) | -9.11% (active) | -95.3% (active) | -99.5% (active) | -99.3% (active) | -93.3% (active) | -82.6% (active) | -98.8% (active) | -79.4% (active) | -76.3% (active) | -93.2% (active) | -100% (active) | -88.3% (active) | -16.5% (active) | -8% (active) | 
CCN1CCN(Cc2ccc(C(=O)Nc3cccc(Nc4ccc5c(OC)cccc5n4)c3)cc2C(F)(F)F)CC1 | -67.6% (active) | -89.7% (active) | -99.7% (active) | -80.9% (active) | -38.6% (active) | -99.2% (active) | -95.1% (active) | -92.1% (active) | -100% (active) | -76% (active) | -95.7% (active) | -90.5% (active) | -85.8% (active) | -86.2% (active) | -100% (active) | -88.8% (active) | -30.5% (active) | -45.4% (active) | 
O=C(NNC(=O)c1ccc(OCc2nc3ccc(Cl)cc3[nH]2)cc1)Nc1ccc(Cl)c(Cl)c1 | 67.2% | 111% | 20.2% | -1.4% (active) | 63.3% | 56.5% | 62.7% | 40% | 8.8% (active) | 72.7% | 91.9% | 76.7% | 84.7% | 110% | 106% | 182% | 88.5% | 94% | 91.8%
CS(=O)(=O)Nc1cc(-c2ccc3ncnc(Nc4ccc(OCc5cccnc5)c(Cl)c4)c3c2)cnc1Cl | 5.66% (active) | 10.7% | -0.382% (active) | -34.2% (active) | 3.42% (active) | -94.5% (active) | -64.3% (active) | -64.2% (active) | -6.84% (active) | -76.7% (active) | -24.4% (active) | 8.19% (active) | 23.2% | -27% (active) | 32% | -25.6% (active) | 11% | -50.6% (active) | 1.71% (active)
Cc1ccc2c(c1)/C(=C/C(=O)c1cc3ccccc3oc1=O)C(=O)N2 | 59.9% | 88.7% | 87.8% | 73.9% | 73.5% | 94.2% | 49.7% | 27.4% | 55.7% | 72.6% | 78.2% | 67.8% | 55.2% | 80.7% | -63.2% (active) | 128% | 3.14% (active) | 32.8% | 76.9%
CC1=C(C(=O)Nc2ccccc2)C(c2cccc(Cl)c2Cl)n2c(nc3ccccc32)N1 (stereo unspecified) | 22.1% | 47.2% | 67.5% | 57.2% | 18.1% | 46.7% | 46.7% | 49.5% |  | 75.2% | 46.3% | 53.4% | 33.7% | 57.8% | 42.5% | 35% | 29.8% | 7.7% (active) | 36.4%
